{"source": "paper PMC11574364", "data": [{"biological_target": "T1, PSF (Homo sapiens, UniProt P23246)", "T1 sequence": "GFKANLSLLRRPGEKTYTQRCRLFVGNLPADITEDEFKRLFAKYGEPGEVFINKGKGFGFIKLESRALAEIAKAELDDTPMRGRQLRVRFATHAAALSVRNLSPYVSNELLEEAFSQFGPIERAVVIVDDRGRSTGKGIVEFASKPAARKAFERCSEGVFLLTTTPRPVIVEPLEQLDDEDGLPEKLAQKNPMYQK", "assay": "protein domain microarray probed with biotinylated miRNA; Domain array: 20 mM Tris-HCl pH 7.4, 200 mM KCl, 0.2 mM EDTA, 0.05% NP40, 2 ug/ul heparin, overnight 4 C. ORF array: PBS pH 7.0 with RNase inhibitor, 100 ng RNA; high values mean tight binding", "details": "ssRNA", "units": {"binding signal": "fluorescence intensity"}, "values": [{"sequence": "AGAGGUAGUAGGUUGCAUAGUU", "binding signal": "905 ± 13.5"}, {"sequence": "UGAGGUAGUAGGUUGUAUAGUU", "binding signal": "265 ± 6.17"}, {"sequence": "CAGUGCAAUGAUGAAAGGGCAU", "binding signal": "80.6 ± 13.1"}, {"sequence": "UGAGGUAGUAGGUUGUGUGGUU", "binding signal": "1020 ± 15.7"}, {"sequence": "UGAGGUAGUAGGUUGUAUGGUU", "binding signal": "837 ± 12.7"}]}, {"biological_target": "T2, ADAR(1) (Homo sapiens, UniProt P55265)", "T2 sequence": "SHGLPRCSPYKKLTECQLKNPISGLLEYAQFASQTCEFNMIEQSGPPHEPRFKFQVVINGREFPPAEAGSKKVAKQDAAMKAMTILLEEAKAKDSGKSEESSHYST", "assay": "protein domain microarray probed with biotinylated miRNA; Domain array: 20 mM Tris-HCl pH 7.4, 200 mM KCl, 0.2 mM EDTA, 0.05% NP40, 2 ug/ul heparin, overnight 4 C. ORF array: PBS pH 7.0 with RNase inhibitor, 100 ng RNA; high values mean tight binding", "details": "ssRNA", "units": {"binding signal": "fluorescence intensity"}, "values": [{"sequence": "AGAGGUAGUAGGUUGCAUAGUU", "binding signal": "20.7 ± 1.3"}, {"sequence": "UGAGGUAGUAGGUUGUGUGGUU", "binding signal": "30.1 ± 1.12"}, {"sequence": "UGAGGUAGUAGGUUGUAUGGUU", "binding signal": "27.9 ± 1.27"}]}, {"biological_target": "T3, RKHD1 (Homo sapiens, UniProt Q86XN8)", "T3 sequence": "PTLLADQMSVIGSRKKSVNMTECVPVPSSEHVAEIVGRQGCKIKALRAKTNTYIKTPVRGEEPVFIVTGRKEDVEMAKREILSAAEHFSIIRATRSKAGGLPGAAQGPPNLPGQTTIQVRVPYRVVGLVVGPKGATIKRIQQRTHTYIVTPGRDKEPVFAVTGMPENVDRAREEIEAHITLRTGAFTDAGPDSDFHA", "assay": "protein domain microarray probed with biotinylated miRNA; Domain array: 20 mM Tris-HCl pH 7.4, 200 mM KCl, 0.2 mM EDTA, 0.05% NP40, 2 ug/ul heparin, overnight 4 C. ORF array: PBS pH 7.0 with RNase inhibitor, 100 ng RNA; high values mean tight binding", "details": "ssRNA", "units": {"binding signal": "fluorescence intensity"}, "values": [{"sequence": "AGAGGUAGUAGGUUGCAUAGUU", "binding signal": "2940 ± 199"}, {"sequence": "UGAGGUAGUAGGUUGUAUAGUU", "binding signal": "1260 ± 32.7"}, {"sequence": "UAGCUUAUCAGACUGAUGUUGA", "binding signal": "977 ± 62.8"}, {"sequence": "CAGUGCAAUGAUGAAAGGGCAU", "binding signal": "1330 ± 109"}, {"sequence": "UGAGGUAGUAGGUUGUGUGGUU", "binding signal": "1570 ± 135"}, {"sequence": "UGAGGUAGUAGGUUGUAUGGUU", "binding signal": "1910 ± 204"}]}, {"biological_target": "T4, ANKRD17 (Homo sapiens, UniProt O75179)", "T4 sequence": "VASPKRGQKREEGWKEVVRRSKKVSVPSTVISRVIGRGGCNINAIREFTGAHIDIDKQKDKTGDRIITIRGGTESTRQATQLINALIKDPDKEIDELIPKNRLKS", "assay": "protein domain microarray probed with biotinylated miRNA; Domain array: 20 mM Tris-HCl pH 7.4, 200 mM KCl, 0.2 mM EDTA, 0.05% NP40, 2 ug/ul heparin, overnight 4 C. ORF array: PBS pH 7.0 with RNase inhibitor, 100 ng RNA; high values mean tight binding", "details": "ssRNA", "units": {"binding signal": "fluorescence intensity"}, "values": [{"sequence": "AGAGGUAGUAGGUUGCAUAGUU", "binding signal": "36.4 ± 1.75"}, {"sequence": "UGAGGUAGUAGGUUGUAUAGUU", "binding signal": "26 ± 1.62"}, {"sequence": "CAGUGCAAUGAUGAAAGGGCAU", "binding signal": "37 ± 2.43"}, {"sequence": "UGAGGUAGUAGGUUGUGUGGUU", "binding signal": "94.6 ± 8.68"}, {"sequence": "UGAGGUAGUAGGUUGUAUGGUU", "binding signal": "51.9 ± 4.92"}]}]}
